Measurements reported in PubChem BioAssay.
Inconclusive results are not listed. Calls of active or inactive are those of the source.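 Rule for the calls, unless noted: active = inhibition above 50%, about 3 SD of the validation set; inactive = the rest.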

What was measured:
[1] = rapamycin-like changes in RPL19A-GFP expression – cell-based, S. cerevisiae, multiplex flow cytometry, primary screen (AID 1862; in the data active = percent of DMSO control GFP below about 86%;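 note: lower values mimic rapamycin by blocking the RPL19A rise seen in DMSO cells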); conditions: S. cerevisiae RPL19A-GFP strain, flow cytometry fluorescence, 3 h; at 10 µM; stronger effect = lower value
[2] = TOR pathway GLN3 branch reporter MEP2-GFP changes – S. cerevisiae, multiplex flow cytometry, primary screen (AID 1867;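 active = GFP response, as percent of the DMSO control, above the screen-wide mean plus 3 SD, about 139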;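 note: median GFP channel fluorescence of barcode-gated MEP2-GFP cells measured by flow cytometry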); conditions: S. cerevisiae MEP2-GFP strain, 3 h, at 10 µM, stronger effect = higher value, 100% means same as DMSO wells
[3] = TOR pathway RTG branch CIT2 reporter changes – S. cerevisiae, GFP fusion, multiplex flow cytometry, primary screen (AID 1870;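 active = percent response above a set limit, the screen-wide mean plus 3 SD, cut at about 130% in these data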;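 note: barcoded CIT2-GFP strain pooled with four other GFP strains with rapamycin as positive control; median GFP fluorescence per well over plate mean of DMSO wells so 100% = DMSO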); conditions: S. cerevisiae CIT2-GFP expression, 3 h, at 10 µM, stronger effect = higher value
[4] = TOR pathway LAP4-GFP level changes – S. cerevisiae, multiplex flow cytometry, primary screen (AID 1873;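 active = GFP signal, as percent of the solvent control, above the screen mean plus 3 SD, about 149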); conditions: S. cerevisiae LAP4-GFP expression, 3 h, at 10 µM, stronger effect = higher value
[5] = yeast AGP1-GFP level changes, GLN3 branch – cell-based, multiplex flow cytometry, S. cerevisiae, primary screen (AID 1887;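 active = GFP signal above the screen-wide mean plus 3 SD, that is over about 124.5% of the solvent control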;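 note: AGP1-GFP fusion strain of S. cerevisiae within a five-strain barcoded multiplex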); conditions: 3 h, at 10 µM, stronger effect = higher value
[6] = reduced mouse 2C T cell binding to pMHC/ICAM-1 vesicles – MLPCN validation set, flow cytometry, LFA-1/ICAM-1 modulator project, pilot screen (AID 2523;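 active = response below a set limit, under 55% cells CD8-positive and vesicle-bound, and CD8 cells' 90th-percentile brightness under 279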;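 for vesicle binding response: mean PE anti-B7-1 fluorescence of CD8+ cells relative to row control; 100% = QL9-loaded vesicles with DMSO vehicle in the same plate row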); conditions: 2C mouse CD8+ T cells, at 7 µM, stronger effect = lower value; double positive events: measured here: CD8+/vesicle+ event percentage
[7] = target: Integrin beta-1 (Homo sapiens) + Integrin alpha-4 (Homo sapiens) (UniProt P13612+P05556); assay: alpha4beta1 integrin LIBS antibody binding reduction – U937 cells, HUTS-21 mAb, flow cytometry, validation set, VLA-4 allosteric modulator project, pilot screen (AID 2674); conditions: HUTS-21 LIBS mAb binding, at 6.7 µM, stronger effect = higher value, binding induced by LDV ligand;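 note: antibody binding induced by the VLA-4 ligand LDV present at three times its Kd; 0% = LDV ligand with antibody and no compound and 100% = antibody without LDV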
Chain of Integrin beta-1 (Homo sapiens) + Integrin alpha-4 (Homo sapiens) (P05556 whole entry, looked up): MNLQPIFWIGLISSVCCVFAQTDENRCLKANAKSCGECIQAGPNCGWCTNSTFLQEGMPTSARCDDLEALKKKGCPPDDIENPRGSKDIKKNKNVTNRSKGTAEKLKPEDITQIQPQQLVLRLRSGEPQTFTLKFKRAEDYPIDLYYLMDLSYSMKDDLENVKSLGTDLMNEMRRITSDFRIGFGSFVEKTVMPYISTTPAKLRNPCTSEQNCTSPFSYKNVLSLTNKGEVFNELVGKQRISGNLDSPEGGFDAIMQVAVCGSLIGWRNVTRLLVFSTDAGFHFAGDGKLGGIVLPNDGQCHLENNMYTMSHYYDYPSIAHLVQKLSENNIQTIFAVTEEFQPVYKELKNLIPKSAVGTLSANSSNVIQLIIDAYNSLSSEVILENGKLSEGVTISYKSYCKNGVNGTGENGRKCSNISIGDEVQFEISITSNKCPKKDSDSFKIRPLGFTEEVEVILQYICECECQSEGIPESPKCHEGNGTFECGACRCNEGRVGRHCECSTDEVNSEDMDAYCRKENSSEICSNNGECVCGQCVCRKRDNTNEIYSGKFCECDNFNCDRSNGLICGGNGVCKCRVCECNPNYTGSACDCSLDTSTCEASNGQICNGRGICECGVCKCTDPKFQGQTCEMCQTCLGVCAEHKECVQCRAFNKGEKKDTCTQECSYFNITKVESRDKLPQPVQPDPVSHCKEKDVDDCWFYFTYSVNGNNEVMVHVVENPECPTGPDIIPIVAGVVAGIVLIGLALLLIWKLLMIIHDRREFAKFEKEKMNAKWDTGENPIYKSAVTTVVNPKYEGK
Chain of Integrin beta-1 (Homo sapiens) + Integrin alpha-4 (Homo sapiens) (P13612 whole entry, looked up): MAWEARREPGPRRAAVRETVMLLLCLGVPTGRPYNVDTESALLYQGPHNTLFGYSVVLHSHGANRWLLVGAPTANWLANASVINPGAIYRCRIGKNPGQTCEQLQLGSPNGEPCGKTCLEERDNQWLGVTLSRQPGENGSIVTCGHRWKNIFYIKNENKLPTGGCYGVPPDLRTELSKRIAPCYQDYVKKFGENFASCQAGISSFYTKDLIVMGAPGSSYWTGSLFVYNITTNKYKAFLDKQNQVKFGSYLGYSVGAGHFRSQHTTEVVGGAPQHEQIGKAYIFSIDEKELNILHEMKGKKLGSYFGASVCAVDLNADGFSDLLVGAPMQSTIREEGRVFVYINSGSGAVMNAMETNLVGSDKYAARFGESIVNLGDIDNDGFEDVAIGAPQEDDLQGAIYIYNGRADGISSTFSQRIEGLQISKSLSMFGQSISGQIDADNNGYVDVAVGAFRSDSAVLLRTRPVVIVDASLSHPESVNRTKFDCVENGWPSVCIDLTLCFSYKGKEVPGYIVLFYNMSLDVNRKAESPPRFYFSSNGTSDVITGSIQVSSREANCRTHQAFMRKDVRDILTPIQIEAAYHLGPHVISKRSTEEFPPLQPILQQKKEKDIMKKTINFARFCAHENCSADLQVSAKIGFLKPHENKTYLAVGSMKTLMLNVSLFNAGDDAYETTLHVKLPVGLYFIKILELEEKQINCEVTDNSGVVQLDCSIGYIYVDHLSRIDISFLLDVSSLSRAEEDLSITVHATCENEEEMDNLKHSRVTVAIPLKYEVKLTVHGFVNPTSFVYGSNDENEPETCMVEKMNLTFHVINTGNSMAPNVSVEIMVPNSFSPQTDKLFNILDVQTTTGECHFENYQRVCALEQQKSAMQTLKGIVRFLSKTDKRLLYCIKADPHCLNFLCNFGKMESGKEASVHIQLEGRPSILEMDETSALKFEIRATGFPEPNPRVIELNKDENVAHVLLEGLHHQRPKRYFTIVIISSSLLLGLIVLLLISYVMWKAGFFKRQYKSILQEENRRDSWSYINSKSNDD

[8] = calorie-restriction mimetic ROS inhibitors, yeast – validation compound set, pilot screen (AID 2706;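 active = superoxide response below 65% of plate, a cut near 3 SD across the whole screen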;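 note: yeast exposed to compound for one week at 30 degrees C before staining; 100% = mean of all compound wells on the same plate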); conditions: S. cerevisiae aging, superoxide DHE fluorescence; at 10 µM, stronger effect = lower value
[9] = target: Beta-adrenergic receptor kinase 1 (Homo sapiens) (UniProt P25098); assay: GRK2 binders displacing RNA aptamer, biochemical, validation, human GRK2, bead flow cytometry (AID 488806;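 active = aptamer binding inhibition above 30%, about 3 SD of noise from non-fluorescent compounds; inactive = inhibition at or below 30%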); conditions: bead-bound GRK2, FAM-aptamer displacement, at 10 µM, stronger effect = higher value
Chain of Beta-adrenergic receptor kinase 1 (Homo sapiens) (P25098 whole entry, looked up): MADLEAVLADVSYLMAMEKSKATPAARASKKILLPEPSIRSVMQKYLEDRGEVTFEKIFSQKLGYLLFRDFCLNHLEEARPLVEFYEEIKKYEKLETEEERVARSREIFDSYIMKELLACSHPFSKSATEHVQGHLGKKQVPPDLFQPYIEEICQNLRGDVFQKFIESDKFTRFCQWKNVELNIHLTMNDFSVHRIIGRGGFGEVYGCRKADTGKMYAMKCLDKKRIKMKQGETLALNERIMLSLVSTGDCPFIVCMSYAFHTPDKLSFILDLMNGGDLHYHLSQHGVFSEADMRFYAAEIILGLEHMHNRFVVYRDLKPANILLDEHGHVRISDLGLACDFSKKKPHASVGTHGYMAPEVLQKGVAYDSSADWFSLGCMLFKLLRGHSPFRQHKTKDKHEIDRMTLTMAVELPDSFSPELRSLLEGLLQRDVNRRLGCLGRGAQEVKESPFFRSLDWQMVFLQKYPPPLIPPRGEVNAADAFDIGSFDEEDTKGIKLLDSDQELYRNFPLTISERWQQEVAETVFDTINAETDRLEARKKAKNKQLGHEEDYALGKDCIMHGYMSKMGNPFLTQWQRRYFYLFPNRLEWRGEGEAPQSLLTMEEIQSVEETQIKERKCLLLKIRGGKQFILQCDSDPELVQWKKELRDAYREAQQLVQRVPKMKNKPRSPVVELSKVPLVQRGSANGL

[10] = cytosolic pH regulators acting via V-ATPase – S. cerevisiae, pHLuorin, HTS validation (AID 504600; in the data active = response above about 15%;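 note: plate controls were DMSO for no effect and reference compound for full effect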); conditions: V-ATPase proton transport, at 10 µM, stronger effect = higher value
[11] = tested on: anti-desmoglein-3 scFv antibody binding to human DSG3; assay: blockers of pathogenic pemphigus antibody–desmoglein-3 binding – biochemical, validation compound set, bead-based, flow cytometry, pilot screen (AID 588368;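 active = binding below the plate cutoff, the plate median minus 3 SD, with a reading above zero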;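 note: signal is the median channel fluorescence of bead-bound GFP antibody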); conditions: Protein G beads, DSG3-Fc, scFv-GFP binding, at 10 µM, stronger effect = lower value
[12] = Nile Red efflux blockade in pump-expressing yeast – validation compound set, multiplex, phenotypic, pilot screen (AID 588506;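 active = efflux inhibition above 0.42, the validation set average plus 4 SD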;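 note: Nile Red retained in cells so higher fluorescence means more efflux inhibition; 0 = negative control wells and 1 = enniatin B 25 µM full block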); conditions: S. cerevisiae pump-expressing triplex, Nile Red efflux flow cytometry; at 10 µM; stronger effect = higher value; the pumps come from Candida albicans
[13] = target: ATP-binding cassette sub-family B member 6 (Homo sapiens) (UniProt Q9NP58); assay: blockers of ABCB6-driven porphyrin uptake – K562-ABCB6 cells, flow cytometry, validation set, pilot screen (AID 588550;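 active = inhibition above the screen-wide mean plus 3 SD, about 51%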;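 note: 0% = DMSO wells and 100% = benzethonium chloride 70 µM positive control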); conditions: K562-ABCB6 porphyrin accumulation, 1 h, at 10 µM, stronger effect = higher value
Chain of ATP-binding cassette sub-family B member 6 (Homo sapiens) (Q9NP58 whole entry, looked up): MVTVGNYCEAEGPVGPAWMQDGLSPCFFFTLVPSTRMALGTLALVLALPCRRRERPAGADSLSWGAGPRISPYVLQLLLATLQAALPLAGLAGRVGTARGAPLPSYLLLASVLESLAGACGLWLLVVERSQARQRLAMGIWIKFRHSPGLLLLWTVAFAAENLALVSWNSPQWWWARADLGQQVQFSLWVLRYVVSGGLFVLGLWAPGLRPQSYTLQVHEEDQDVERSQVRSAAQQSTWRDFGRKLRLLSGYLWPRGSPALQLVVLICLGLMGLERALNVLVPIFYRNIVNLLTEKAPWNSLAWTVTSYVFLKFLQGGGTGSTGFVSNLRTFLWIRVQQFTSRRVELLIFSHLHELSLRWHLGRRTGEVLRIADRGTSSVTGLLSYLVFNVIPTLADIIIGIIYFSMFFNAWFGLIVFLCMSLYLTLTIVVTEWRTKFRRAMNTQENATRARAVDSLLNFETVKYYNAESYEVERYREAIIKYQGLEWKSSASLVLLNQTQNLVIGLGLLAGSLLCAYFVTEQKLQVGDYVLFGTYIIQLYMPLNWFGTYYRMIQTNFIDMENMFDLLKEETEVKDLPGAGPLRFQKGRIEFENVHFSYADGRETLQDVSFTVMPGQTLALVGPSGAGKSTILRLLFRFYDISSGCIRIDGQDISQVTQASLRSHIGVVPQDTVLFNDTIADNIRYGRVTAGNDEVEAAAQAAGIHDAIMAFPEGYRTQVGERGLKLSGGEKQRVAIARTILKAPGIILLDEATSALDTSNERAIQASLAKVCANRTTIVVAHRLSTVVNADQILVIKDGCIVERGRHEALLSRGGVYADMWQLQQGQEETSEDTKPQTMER

[14] = AML differentiation inducers, ER-HoxA9 marrow cells – cell-based, GFP/MAC1 double positive, flow cytometry, validation set, primary screen (AID 588685;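 active = differentiation response of at least 50%, scaled between solvent and reference control, from cells with both markers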;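 note: compound exposure lasts four days before antibody staining and flow analysis; 0% = DMSO wells and 100% = 5 µM fulvestrant positive control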); conditions: stronger effect = higher value, normalized: vehicle 0, fulvestrant 100
[15] = target: AP-2 complex subunit beta (Homo sapiens) (UniProt P63010); assay: beta-arrestin/AP2 interaction blockers – biochemical, validation set, GST-AP2 beads, flow cytometry, pilot screen (AID 504541;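 active = inhibition above 54%, about 3 SD of non-fluorescent compounds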;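 note: AP2 carries R879A mutation and is captured from E. coli lysate; bead-bound FITC arrestin peptide fluorescence measuring arrestin peptide binding to AP2; 0% = DMSO wells and 100% = excess unlabeled arrestin peptide control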); conditions: FITC arrestin peptide, at 10 µM, stronger effect = higher value, AP2 beta2 appendage fragment, R879A mutant
Chain of AP-2 complex subunit beta (Homo sapiens) (P63010 whole entry, looked up, the tested form may be a part, one chain of several): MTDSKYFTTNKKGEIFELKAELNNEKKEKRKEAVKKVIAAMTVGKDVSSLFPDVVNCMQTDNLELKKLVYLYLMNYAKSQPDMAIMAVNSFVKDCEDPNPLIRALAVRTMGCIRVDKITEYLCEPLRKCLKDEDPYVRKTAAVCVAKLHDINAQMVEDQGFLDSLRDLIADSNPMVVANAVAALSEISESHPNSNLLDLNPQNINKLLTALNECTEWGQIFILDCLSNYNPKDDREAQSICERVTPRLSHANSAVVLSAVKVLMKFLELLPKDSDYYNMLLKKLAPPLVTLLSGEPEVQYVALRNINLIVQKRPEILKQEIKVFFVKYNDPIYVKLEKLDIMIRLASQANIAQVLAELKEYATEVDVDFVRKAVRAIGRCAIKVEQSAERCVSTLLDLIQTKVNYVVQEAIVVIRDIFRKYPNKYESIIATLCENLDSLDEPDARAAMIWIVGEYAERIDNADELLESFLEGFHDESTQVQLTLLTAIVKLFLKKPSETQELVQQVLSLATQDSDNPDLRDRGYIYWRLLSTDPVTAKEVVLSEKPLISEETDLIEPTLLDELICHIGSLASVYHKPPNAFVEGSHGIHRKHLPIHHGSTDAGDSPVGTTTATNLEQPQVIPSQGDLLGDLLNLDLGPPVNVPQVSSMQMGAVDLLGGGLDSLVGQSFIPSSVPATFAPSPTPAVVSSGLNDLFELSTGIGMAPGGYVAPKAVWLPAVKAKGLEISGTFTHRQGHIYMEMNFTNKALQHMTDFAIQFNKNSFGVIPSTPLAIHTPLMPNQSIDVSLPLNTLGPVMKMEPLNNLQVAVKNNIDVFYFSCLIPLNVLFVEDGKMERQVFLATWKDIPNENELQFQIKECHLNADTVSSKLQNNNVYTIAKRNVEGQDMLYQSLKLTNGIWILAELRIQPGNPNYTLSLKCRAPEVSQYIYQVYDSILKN

[16] = target: Beta-2 adrenergic receptor (Homo sapiens) (UniProt P07550); assay: agonist-induced loss of surface beta2AR – cell-based, FAP fluorogen, flow cytometry, validation set, pilot screen (AID 504459;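 active = percent response above 42, roughly 3 SD of non-fluorescent test compounds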;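 note: agonist-driven loss of surface beta2AR via internalization measured by FAP dye flow cytometry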); conditions: Am2.2-beta2AR cells, at 10 µM, stronger effect = higher value
Chain of Beta-2 adrenergic receptor (Homo sapiens) (P07550 whole entry, looked up): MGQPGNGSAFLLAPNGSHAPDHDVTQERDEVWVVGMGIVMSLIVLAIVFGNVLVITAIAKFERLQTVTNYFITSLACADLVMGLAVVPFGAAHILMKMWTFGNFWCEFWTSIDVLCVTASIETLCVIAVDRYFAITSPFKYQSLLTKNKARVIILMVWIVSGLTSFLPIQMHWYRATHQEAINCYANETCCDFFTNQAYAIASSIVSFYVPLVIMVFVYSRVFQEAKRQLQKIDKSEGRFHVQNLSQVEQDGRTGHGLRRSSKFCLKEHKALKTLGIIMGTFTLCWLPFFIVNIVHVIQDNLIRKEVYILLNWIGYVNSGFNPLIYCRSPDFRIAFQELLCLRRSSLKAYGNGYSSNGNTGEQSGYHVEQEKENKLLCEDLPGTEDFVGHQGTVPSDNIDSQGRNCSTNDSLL

For `C=C(C)COc1ccc(-c2n[nH]c(C)c2-c2ccc(OC)cc2)c(O)c1`, the percent of DMSO control GFP [1] was 105% (inactive), the GFP response vs DMSO [2] was 111% (inactive) and the percent response of DMSO control [3] was 95.9% (inactive). For the same compound, the GFP response vs DMSO [4] was 112% (inactive), the GFP response, % of DMSO [5] was 87.7% (inactive) and the double positive events [6] was 58.9%. The vesicle binding response [6] was 175% (inactive), the inhibition [7] was -9.57% (inactive) and the superoxide response (% of plate) [8] was 101% (inactive). The aptamer binding inhibition [9] was -3% (inactive), the response [10] was -1.12% (inactive) and the binding (% of control) [11] was 107% (inactive). The efflux inhibition (fraction of control) [12] was 0.75 (active), the inhibition [13] was 10% (inactive) and the differentiation response [14] was -9.89% (inactive).
For `COc1cccc(OCc2cc(C3Nc4ccccc4C(=O)N3Cc3ccco3)ccc2OC)c1` (stereo not drawn), the percent of DMSO control GFP [1] was 106% (inactive), the GFP response vs DMSO [2] was 99.9% (inactive) and the percent response of DMSO control [3] was 104% (inactive). The GFP response vs DMSO [4] was 92.3% (inactive), the GFP response, % of DMSO [5] was 88.9% (inactive) and the double positive events [6] was 53.2%. The vesicle binding response [6] was 127% (inactive), the inhibition [7] was 3.49% (inactive) and the superoxide response (% of plate) [8] was 99.1% (inactive). The aptamer binding inhibition [9] was 4% (inactive), the inhibition [15] was -4.8% (inactive) and the response [10] was 0% (inactive). For the same compound, the binding (% of control) [11] was 96.5% (inactive), the efflux inhibition (fraction of control) [12] was 0.03 (inactive) and the inhibition [13] was 3% (inactive). For the same compound, the differentiation response [14] was -9.89% (inactive).
With `CC(C)(C)NCC(O)c1cc(O)cc(O)c1` (stereo not drawn) the percent of DMSO control GFP [1] was 97.8% (inactive), the GFP response vs DMSO [2] was 102% (inactive) and the percent response of DMSO control [3] was 95.1% (inactive). For the same compound, the GFP response vs DMSO [4] was 106% (inactive), the GFP response, % of DMSO [5] was 119% (inactive) and the double positive events [6] was 61.6%. The vesicle binding response [6] was 190% (inactive), the inhibition [7] was -15.6% (inactive) and the superoxide response (% of plate) [8] was 113% (inactive). The inhibition [15] was -13.2% (inactive), the response [10] was -6.14% (inactive) and the binding (% of control) [11] was 100% (inactive). The efflux inhibition (fraction of control) [12] was -0.04 (inactive), the inhibition [13] was 6% (inactive) and the differentiation response [14] was -4.99% (inactive).
In the case of `CCC1(c2ccccc2)C(=O)NCNC1=O`, the percent of DMSO control GFP [1] is reported as 102% (inactive), the GFP response vs DMSO [2] is reported as 94.1% (inactive) and the percent response of DMSO control [3] is reported as 95.4% (inactive). The GFP response vs DMSO [4] was 87.4% (inactive), the GFP response, % of DMSO [5] was 92.6% (inactive) and the double positive events [6] was 61.9%. For the same compound, the vesicle binding response [6] was 285% (inactive), the inhibition [7] was 5.77% (inactive) and the aptamer binding inhibition [9] was 2% (inactive). For the same compound, the response [16] was 7.83% (inactive), the inhibition [15] was 13.7% (inactive) and the response [10] was 1.33% (inactive). For the same compound, the binding (% of control) [11] was 101% (inactive), the efflux inhibition (fraction of control) [12] was 0.77 (active) and the inhibition [13] was -12% (inactive). The differentiation response [14] was 13.9% (inactive).
With `O=C(c1ccc(-c2ccccc2)c(F)c1)C1CCCN(C(=O)c2cncs2)C1` (stereo not drawn) the percent of DMSO control GFP [1] was 100% (inactive), the GFP response vs DMSO [2] was 103% (inactive) and the percent response of DMSO control [3] was 95.9% (inactive). For the same compound, the GFP response vs DMSO [4] was 108% (inactive), the GFP response, % of DMSO [5] was 91.8% (inactive) and the double positive events [6] was 49.8%. For the same compound, the vesicle binding response [6] was 157% (inactive), the inhibition [7] was 11.9% (inactive) and the superoxide response (% of plate) [8] was 132% (inactive). For the same compound, the aptamer binding inhibition [9] was 7% (inactive), the inhibition [15] was -11% (inactive) and the response [10] was 13.7% (inactive). For the same compound, the binding (% of control) [11] was 101% (inactive), the efflux inhibition (fraction of control) [12] was -0.47 (inactive) and the inhibition [13] was 9% (inactive). For the same compound, the differentiation response [14] was -14.7% (inactive).
In the case of `C#CCN1C(=O)C(O)(CC(=O)c2ccc(OC)c(OC)c2)c2ccccc21` (stereo not drawn), the percent of DMSO control GFP [1] is reported as 102% (inactive), the GFP response vs DMSO [2] is reported as 103% (inactive) and the percent response of DMSO control [3] is reported as 93.1% (inactive). The GFP response vs DMSO [4] was 98% (inactive), the GFP response, % of DMSO [5] was 97.6% (inactive) and the double positive events [6] was 64.1%. For the same compound, the vesicle binding response [6] was 315% (inactive), the inhibition [7] was 11% (inactive) and the aptamer binding inhibition [9] was 1% (inactive). For the same compound, the response [16] was -2.19% (inactive), the inhibition [15] was -2.48% (inactive) and the response [10] was -1.43% (inactive). For the same compound, the binding (% of control) [11] was 104% (inactive), the efflux inhibition (fraction of control) [12] was 0.11 (inactive) and the inhibition [13] was -4% (inactive). The differentiation response [14] was 12.9% (inactive).
In the case of `CCN(CC)CCNc1ccc(CO)c2sc3ccccc3c(=O)c12`, the percent of DMSO control GFP [1] is reported as 104% (inactive), the GFP response vs DMSO [2] is reported as 109% (inactive) and the percent response of DMSO control [3] is reported as 112% (inactive). For the same compound, the GFP response vs DMSO [4] was 112% (inactive), the GFP response, % of DMSO [5] was 103% (inactive) and the double positive events [6] was 47.8%. The vesicle binding response [6] was 231% (inactive), the inhibition [7] was 21.2% (inactive) and the superoxide response (% of plate) [8] was 109% (inactive). For the same compound, the aptamer binding inhibition [9] was -5% (inactive), the inhibition [15] was -0.76% (inactive) and the response [10] was 2.76% (inactive). For the same compound, the binding (% of control) [11] was 120% (inactive), the efflux inhibition (fraction of control) [12] was -0.39 (inactive) and the inhibition [13] was 8% (inactive). The differentiation response [14] was -8.27% (inactive).
In the case of `COc1ccc2cc(CCC(C)=O)ccc2c1`, the percent of DMSO control GFP [1] is reported as 101% (inactive), the GFP response vs DMSO [2] is reported as 103% (inactive) and the percent response of DMSO control [3] is reported as 93% (inactive). The GFP response vs DMSO [4] was 101% (inactive), the GFP response, % of DMSO [5] was 85.2% (inactive) and the double positive events [6] was 55.4%. For the same compound, the vesicle binding response [6] was 150% (inactive), the inhibition [7] was 2.56% (inactive) and the superoxide response (% of plate) [8] was 86.7% (inactive). For the same compound, the aptamer binding inhibition [9] was 2% (inactive), the inhibition [15] was -2.69% (inactive) and the response [10] was -0.19% (inactive). For the same compound, the binding (% of control) [11] was 108% (inactive), the efflux inhibition (fraction of control) [12] was 0.63 (active) and the inhibition [13] was 4% (inactive). For the same compound, the differentiation response [14] was 0% (inactive).
For `CNCCCC12CCC(c3ccccc31)c1ccccc12`, the percent of DMSO control GFP [1] was 101% (inactive), the GFP response vs DMSO [2] was 107% (inactive) and the percent response of DMSO control [3] was 90.8% (inactive). For the same compound, the GFP response vs DMSO [4] was 95.3% (inactive), the GFP response, % of DMSO [5] was 96.7% (inactive) and the double positive events [6] was 66.4%. The vesicle binding response [6] was 234% (inactive), the inhibition [7] was 11% (inactive) and the aptamer binding inhibition [9] was -11% (inactive). The response [16] was 28.2% (inactive), the inhibition [15] was 3.24% (inactive) and the response [10] was 2% (inactive). For the same compound, the binding (% of control) [11] was 103% (inactive), the efflux inhibition (fraction of control) [12] was 0.33 (inactive) and the inhibition [13] was -7% (inactive). The differentiation response [14] was 18.8% (inactive).
In the case of `CN(C)CCC(c1ccc(Br)cc1)c1ccccn1` (stereo not drawn), the percent of DMSO control GFP [1] is reported as 103% (inactive), the GFP response vs DMSO [2] is reported as 101% (inactive) and the percent response of DMSO control [3] is reported as 94.9% (inactive). For the same compound, the GFP response vs DMSO [4] was 97.4% (inactive), the GFP response, % of DMSO [5] was 100% (inactive) and the double positive events [6] was 56.9%. The vesicle binding response [6] was 182% (inactive), the inhibition [7] was 36.1% (inactive) and the superoxide response (% of plate) [8] was 106% (inactive). The aptamer binding inhibition [9] was 2% (inactive), the inhibition [15] was -4.8% (inactive) and the response [10] was 2.41% (inactive). The binding (% of control) [11] was 103% (inactive), the efflux inhibition (fraction of control) [12] was 0.18 (inactive) and the inhibition [13] was 12% (inactive). The differentiation response [14] was -1.82% (inactive).
